CHRM1 agonist: human M1 muscarinic receptor agonists, primary screen, Fluo-8 calcium fluorescence, CHO-K1 cells, HTS. 0.33% of 360,000 active. activation, % at 3 µM. CHO-K1 hM1, agonist mode; 0% DMSO, 100% acetylcholine EC100. Muscarinic acetylcholine receptor M1 (Homo sapiens), P11229. AID 588814, 2011;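 active means activation above the run's mean compound activation plus 3 SD, cut at about 16% in these data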;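 further: peak over basal fluorescence ratio within a 140 s kinetic read after compound addition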
Target sequence (P11229 whole entry, looked up): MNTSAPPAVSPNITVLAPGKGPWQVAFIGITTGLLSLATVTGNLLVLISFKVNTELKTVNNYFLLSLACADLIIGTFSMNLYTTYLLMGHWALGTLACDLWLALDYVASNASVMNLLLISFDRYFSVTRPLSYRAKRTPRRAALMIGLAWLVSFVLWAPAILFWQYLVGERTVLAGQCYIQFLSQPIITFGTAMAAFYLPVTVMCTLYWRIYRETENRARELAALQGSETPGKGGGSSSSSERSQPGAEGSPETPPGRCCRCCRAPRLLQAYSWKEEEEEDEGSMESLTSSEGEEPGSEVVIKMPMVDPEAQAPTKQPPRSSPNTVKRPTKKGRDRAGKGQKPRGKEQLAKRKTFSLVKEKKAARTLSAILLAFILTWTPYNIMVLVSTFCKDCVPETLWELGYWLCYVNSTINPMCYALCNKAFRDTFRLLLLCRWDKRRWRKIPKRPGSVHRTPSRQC
M1 PAM: human M1 muscarinic receptor positive allosteric modulators, primary screen, CHO-K1 cells, Fluo-8 calcium fluorescence, 1536-well | 0.088% of 360,000 active | AID 588819, 2011 | CHO-K1 hM1, ACh EC20; 0% = ACh EC20, 100% = maximal ACh | activation, % at 3 µM | Muscarinic acetylcholine receptor M1 (Homo sapiens), P11229; in the data active means activation above about 19%, passing the limit was not always enough
M1 PAM parental: nonselective calcium activators in parental CHO-K1 cells, primary screen, counter-screen for M1 PAM project, cell-based, Fluo-8 calcium fluorescence, full deck, 1536-well; 0.02% of 360,000 active; ATP EC20; 0% at ATP EC20, 100% at ATP max; AID 602247, 2012; activation, % at 3 µM;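 active means activation above the run cutoff, the mean activation of all test compounds plus 3 SD, cut at about 40% in these data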;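 further: peak over basal fluorescence ratio in a 140 s read after ATP addition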
M1 antag: human M1 muscarinic receptor antagonists, primary screen, CHO-K1 cells, Fluo-8 calcium fluorescence, 1536-well; Muscarinic acetylcholine receptor M1 (Homo sapiens), P11229; CHO-K1 hM1, ACh EC80 antagonist; inhibition, % at 3 µM; 1.3% of 360,000 active; AID 588852, 2011;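 active means percent inhibition above its own plate's cutoff, namely the mean of that plate's compound wells plus 3 SD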;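 further: peak over basal fluorescence ratio during 140 s after agonist addition; 0% = ACh EC80 plus DMSO and 100% = DMSO alone without agonist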
CHO-K1 Ca antag: M1 antagonist counterscreen hit in parental CHO-K1 cells; ATP-induced calcium, Fluo-8 fluorescence; inhibition, % at 3 µM; 0.6% of 360,000 active;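 active means inhibition above a per-plate cutoff, the plate's mean sample inhibition plus 3 SD, cut at about 24% in these data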;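 further: 0% = DMSO plus EC80 ATP and 100% = DMSO alone without ATP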
M1 ag parental: counter-screen for M1 agonists: effect in parental CHO-K1 cells | Fluo-8 calcium fluorescence; scaled to maximal ATP response, vehicle zero | activation, % at 3 µM | 0.48% of 360,000 active; in the data active means activation above about 15%;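 further: untransfected CHO-K1 host cells lacking M1 receptor as counterscreen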
* marks the source's active call; other numbers are inactive results. The list is not random: actives were taken first. Their share in the collection is about 2.3%.

Screening COC(=O)CSc1nc(-c2cccs2)ccc1C#N returned CHRM1 agonist -7.9, M1 PAM -17.7, M1 PAM parental 19.5, M1 antag 46.9*, CHO-K1 Ca antag -6.8 and M1 ag parental 1.6.
Screening O=C1C(=Cc2cn(-c3ccccc3)nc2-c2ccc(OCc3ccccc3)cc2)SC(=S)N1CCS(=O)(=O)O returned CHRM1 agonist -1.8, M1 PAM 11.9, M1 PAM parental 3.6, M1 antag -23.5, CHO-K1 Ca antag -3.1 and M1 ag parental 1.7.
Screening CCc1cccc(NS(=O)(=O)c2csc(C(N)=O)c2)c1 returned CHRM1 agonist 0.8, M1 PAM -15.2, M1 PAM parental -3.1, M1 antag 24.2, CHO-K1 Ca antag 8.1 and M1 ag parental 16.3*.
`O=C(Nc1ccc(Cl)cc1)N1CCN(c2ccc3nnc(-c4ccc(F)cc4)n3n2)CC1` gave CHRM1 agonist -14.9, M1 PAM -31.0, M1 PAM parental -2.8, M1 antag 41.5*, CHO-K1 Ca antag -20.8 and M1 ag parental -0.6.
For CCOC(=O)N1CCN(C(=O)c2ccc3c(=O)n(CCOC)c(=O)[nH]c3c2)CC1 the results were CHRM1 agonist -5.0, M1 PAM -7.8, M1 PAM parental -7.7, M1 antag 28.5*, CHO-K1 Ca antag 11.5 and M1 ag parental 0.2.
Cc1ccc(C(=O)Nc2cc([N+](=O)[O-])ccc2C)cc1 was read as CHRM1 agonist -9.4, M1 PAM -1.8, M1 PAM parental -2.0, M1 antag 3.2, CHO-K1 Ca antag -5.4 and M1 ag parental -0.1.
`COc1ccc(-c2cn(-c3ccc(Br)cc3)c3[n+]2CCS3)cc1` gave CHRM1 agonist -7.9, M1 PAM -25.3, M1 PAM parental 0.7, M1 antag 44.0*, CHO-K1 Ca antag 0.6 and M1 ag parental 0.1.
CCN(CC)S(=O)(=O)c1ccc(NC(=O)Nc2cccc(C(F)(F)F)c2)cc1 was read as CHRM1 agonist 2.3, M1 PAM -10.6, M1 PAM parental 0.0, M1 antag 29.6*, CHO-K1 Ca antag 27.8* and M1 ag parental 10.5.
For O=C(Nc1ccc(N2CCN(C(=O)c3ccccc3)CC2)c(Cl)c1)c1ccco1 the results were CHRM1 agonist 1.1, M1 PAM -4.8, M1 PAM parental 14.4, M1 antag 6.7, CHO-K1 Ca antag -4.9 and M1 ag parental 4.6.
For CCOC(=O)c1ccc2nc(NC(=O)C(C)C)sc2c1 the results were CHRM1 agonist -0.9, M1 PAM -7.6, M1 PAM parental 14.8, M1 antag 12.3, CHO-K1 Ca antag 2.2 and M1 ag parental 0.0.
`O=C(NCc1cccnc1)C(=O)NCC1OCCCN1S(=O)(=O)c1cc(F)ccc1F` (stereo not drawn) gave CHRM1 agonist -3.8, M1 PAM 2.9, M1 PAM parental 11.8, M1 antag -5.8, CHO-K1 Ca antag -13.0 and M1 ag parental 0.7.
For CN(CC(=O)N1CCN(Cc2ccccc2)CC1)C(=O)Cc1cccc2ccccc12 the results were CHRM1 agonist -3.4, M1 PAM 0.6, M1 PAM parental 18.0, M1 antag -1.4, CHO-K1 Ca antag -14.9 and M1 ag parental 0.6.
Screening CN(C)CCC#CC(O)(c1ccccc1)c1ccccc1 returned CHRM1 agonist -8.2, M1 PAM -24.9, M1 PAM parental 20.2, M1 antag 65.0*, CHO-K1 Ca antag 1.9 and M1 ag parental 10.2.
`NS(=O)(=O)c1ccc(-n2cccc2C=O)cc1` gave CHRM1 agonist -7.9, M1 PAM 6.6, M1 PAM parental 0.7, M1 antag 1.9, CHO-K1 Ca antag 2.5 and M1 ag parental 18.4*.
O=C(O)c1ccc(-c2nc3ccccc3s2)o1 was read as CHRM1 agonist -3.2, M1 PAM 6.9, M1 PAM parental 7.4, M1 antag -24.4, CHO-K1 Ca antag -12.2 and M1 ag parental 0.7.

Compound activity as filed in PubChem.
